# According to PubChem BioAssay (NCATS):
# Where “and” joins values, the source holds several entries; their conditions need not be identical. Identical values can stand only once. Records with an inconclusive call do not appear. Entries that show only a call come without a potency. Calls of active or inactive are those of the source. Unless noted, the call rests on the fitted dose curve; in most records, active means well fitted curve in the direction sought with a large enough effect; inconclusive means small, poorly fitted or top-dose-only effect, or another doubt; inactive means no such curve, though single readings can be large; an effect the other way counts as inactive or inconclusive.
# What was measured:
# [1] = qHTS for Inhibitors of Ubiquitin-specific Protease USP2a Using CHOP2 as the Reporter: K633 Counterscreen (AID 652168)
# How it was run: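 Cell-free interference counterscreen without USP2a: compounds pinned into enzyme-free buffer (20 mM Tris pH 8, 2 mM beta-mercaptoethanol, 0.05% Chaps), then DiUb K48-4IQF substrate added (100 nM stock); fluorescence read kinetically, Ex 525/Em 598.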
# [2] = qHTS for Inhibitors of Ubiquitin-specific Protease USP2a Using CHOP2 as the Reporter: Cytotox Assay (AID 652170); further: nearly all actives have a fitted effect of over 70% in size
# How it was run: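 HCT116 human colon cancer cells, 600 per well in DMEM with 10% FBS, exposed to compounds for 72 hr at 37 deg C. ATP measured by CellTiter-Glo luminescence, normalized to DMSO cells and no-cell background.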
# [3] = qHTS assay for small molecule agonists of the antioxidant response element (ARE) signaling pathway measured by Nrf2-dependant transcriptional activity (AID 720636; active means well fitted curve in the direction sought with a large enough effect in the repeat runs; an effect the other way counts as inactive or inconclusive)
# How it was run: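 ARE-luc HepG2 cells carrying an Nrf2-responsive luciferase reporter were plated in medium with 1% dialyzed FBS, left 6 hr at 37 C to attach, then exposed to compound for 16 hr. Luciferase luminescence was read after ONE-Glo addition.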
# [4] = qHTS assay for small molecule antagonists of the retinoid-related orphan receptor gamma (ROR-gamma) signaling pathway - cell viability counter screen (AID 720652; active means well fitted curve in the direction sought with a large enough effect in the repeat runs; an effect the other way counts as inactive or inconclusive;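 further: CHO reporter cells with doxycycline-induced ROR-gamma expression; compound exposure lasted 16 hr before ATP read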)
# How it was run: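 Cytotoxicity is quantified via intracellular ATP (CellTiter-Glo luminescence) in doxycycline-induced CHO ROR response element-luciferase reporter cells treated with compound for 16 hr at 37 C, 5% CO2.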
# [5] = qHTS assay for small molecule agonists of the antioxidant response element (ARE) signaling pathway measured by Nrf2-dependant transcriptional activity - cell viability counter screen (AID 720653; active means well fitted curve in the direction sought with a large enough effect in the repeat runs; an effect the other way counts as inactive or inconclusive); details: ARE-bla HepG2 viability, CellTiter-Glo ATP luminescence, 16 h; max response: stronger effect = lower value
# How it was run: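 ARE-bla HepG2 cells (2,000/well) rested 5 hrs at 37C/5% CO2, then exposed to compounds in DMSO for 16 hrs. Viability was read in the same wells as intracellular ATP by luminescence, 30 min at room temperature after reagent addition.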
# [6] = qHTS Assay for Identifying Gametocytocidal Compounds (AID 743244); further: potency means the concentration at half of the fitted maximal effect;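 on max response: actives lower the fluorescent signal which means gametocytes are killed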; details: P. falciparum 3D7 stage III-V gametocytes, alamarBlue, 72 h; max response: stronger effect = lower value
# How it was run: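 Stage III-V P. falciparum 3D7 gametocytes, 20,000 per well, were exposed to compounds for 72 h at 37C, 5% CO2. AlamarBlue was then added for 24 h and viability was read as fluorescence at Ex 525/Em 598 nm.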
# [7] = qHTS assay for cell viability of HEK293 cells (AID 743288); details: ATP luminescence (CellTiter-Glo), 18 h; max response: stronger effect = lower value; further: nearly all actives have a fitted effect of over 50% in size
# How it was run: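 The Tox21 protocol used parental HEK293 cells treated for 18 h at 37 C with compounds delivered by pintool; ATP-coupled luminescence after 30 min at room temperature gave viability.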
# [8] = qHTS assay for cell viability of the p53RE-bla HCT-116 cell line (AID 743292); further: nearly all actives have a fitted effect of over 55% in size
# How it was run: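 CellSensor p53RE-bla HCT-116 cells, 4,000/well, preincubated 5 h at 37 C, then exposed to compounds in DMSO for 16 h at 37 C. Viability read as CellTiter-Glo luminescence (intracellular ATP) after 30 min at room temperature.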
# [9] = qHTS for compounds that reverse cellular toxicity of Amyloid beta (A-beta) peptide in yeast: LOPAC Validation Assay (AID 720559)
# How it was run: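 Activity is expressed relative to DMSO and an equimolar ferric chloride/clioquinol mix. Compounds were pinned into medium with A-beta-expressing yeast, grown 48 hr at 30 C, then read by absorbance at 600 nm.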
# [10] = qHTS for Activators of Parkin Expression: LOPAC Validation Assay (FLuc Reporter) (AID 720573)
# How it was run: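 A neuronal cell line harbouring FLuc and NLuc reporters behind the Parkin promoter was exposed to compounds for 24 h. Firefly luciferase signal, measured after 10 min with detection reagent, was scaled to DMSO and positive-control wells.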
# [11] = molecular target: T1, Hexokinase-4 (Homo sapiens) + Glucokinase regulatory protein (Homo sapiens) (UniProt P35557+Q14397); assay: qHTS assay for inhibitors of recombinant human GCK-GKRP interaction: Diaphorase-coupled assay (AID 743205)
# T1 sequence (P35557 whole entry, looked up): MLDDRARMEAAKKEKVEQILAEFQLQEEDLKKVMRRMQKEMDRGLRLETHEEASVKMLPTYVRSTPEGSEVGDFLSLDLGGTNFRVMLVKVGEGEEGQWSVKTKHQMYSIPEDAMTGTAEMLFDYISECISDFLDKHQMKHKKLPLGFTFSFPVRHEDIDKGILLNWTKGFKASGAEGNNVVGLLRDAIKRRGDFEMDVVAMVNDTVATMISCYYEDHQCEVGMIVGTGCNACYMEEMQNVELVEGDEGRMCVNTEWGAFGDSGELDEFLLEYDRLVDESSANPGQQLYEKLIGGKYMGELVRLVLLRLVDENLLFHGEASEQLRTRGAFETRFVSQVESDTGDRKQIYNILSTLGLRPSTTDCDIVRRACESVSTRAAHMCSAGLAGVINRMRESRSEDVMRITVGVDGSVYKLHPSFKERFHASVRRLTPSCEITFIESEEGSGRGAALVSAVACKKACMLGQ
# T1 sequence (Q14397 whole entry, looked up): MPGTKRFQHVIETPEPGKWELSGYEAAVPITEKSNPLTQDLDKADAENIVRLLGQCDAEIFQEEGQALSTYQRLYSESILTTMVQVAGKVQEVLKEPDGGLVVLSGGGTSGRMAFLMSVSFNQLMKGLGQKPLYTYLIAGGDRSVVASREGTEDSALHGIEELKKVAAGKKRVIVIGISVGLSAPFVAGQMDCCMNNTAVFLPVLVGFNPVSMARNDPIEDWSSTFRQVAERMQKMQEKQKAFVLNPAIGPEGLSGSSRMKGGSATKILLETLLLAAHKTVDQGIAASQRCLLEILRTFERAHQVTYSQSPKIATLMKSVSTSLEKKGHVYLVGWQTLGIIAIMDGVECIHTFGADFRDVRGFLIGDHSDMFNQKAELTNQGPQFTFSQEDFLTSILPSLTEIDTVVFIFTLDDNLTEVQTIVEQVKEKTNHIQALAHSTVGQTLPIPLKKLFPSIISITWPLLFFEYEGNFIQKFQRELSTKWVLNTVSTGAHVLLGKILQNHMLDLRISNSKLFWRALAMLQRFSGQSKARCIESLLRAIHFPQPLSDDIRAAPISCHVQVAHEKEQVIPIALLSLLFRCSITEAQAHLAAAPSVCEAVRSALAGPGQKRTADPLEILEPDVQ
# How it was run: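 Inhibitors of the GCK–GKRP complex relieve GKRP suppression of GCK, detected through a G6PDH–diaphorase cascade reducing resazurin. Human GST-GCK and FLAG-GKRP are used at 10 nM with 5 mM glucose and 0.4 mM ATP.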
# [12] = molecular target: T1, Hexokinase-4 (Homo sapiens) + Glucokinase regulatory protein (Homo sapiens); assay: qHTS assay for inhibitors of recombinant human GCK-GKRP interaction: ADP-Glo assay (AID 743206)
# How it was run: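 GST-GCK and FLAG-GKRP (15 nM each in the dispensed mix, with 2 uM S6P) react with 0.4 mM ATP and 5 mM glucose (final) in Hepes pH 7.6 for 60 min at room temperature. ADP is measured by ADP-Glo luminescence.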
# [13] = molecular target: T1, Hexokinase-4 (Homo sapiens) + Glucokinase regulatory protein (Homo sapiens); assay: qHTS assay for inhibitors of recombinant human GCK-GKRP interaction: HTRF assay (AID 743207)
# How it was run: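 Steps: dispense GCK–GKRP complex (5 nM each, GST- and FLAG-tagged) with 2 uM S6P; pin in compounds; add XL665/Eu-cryptate-labelled antibodies; incubate 60 min at room temperature; read time-resolved FRET at 665 and 615 nm.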
# [14] = qHTS profiling of the MIPE4 collection as inhibitors of Plasmodium falciparum (3D7) proliferation (AID 743344; call rule not given here); details: P. falciparum 3D7 in erythrocytes, SYBR Green DNA fluorescence, 72 h; at 28.5 µM (top of the series) unless noted
# How it was run: (§1)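 Erythrocytes infected with P. falciparum (0.3% parasitemia, 2.5% hematocrit) incubated with compounds 72 h at 37 C, 5% CO2. Lysis with saponin/Triton buffer containing SYBR Green I, overnight at room temperature in the dark; DNA fluorescence (485/535 nm) normalised to 0.29 uM artemisinin and DMSO.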
# [15] = qHTS for small molecule inhibitors of Yes1 kinase: Counter Assay (AID 686950);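 further: no kinase present so only ADP-Glo detection of a fixed ADP amount is tested; luminescence from ADP-Glo reporting ADP in a fixed ATP and ADP mixture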
# How it was run: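 Enzyme-free ADP-Glo interference check: compounds were preincubated 20 min in buffer, then an ATP/ADP mix (0.08 mM ATP, 0.02 mM ADP final) was added for 60 min at room temperature before two-step ADP-Glo luminescence detection.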
# [16] = qHTS profiling for inhibitors of Plasmodium falciparum (3D7) proliferation (AID 743322);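 further: infected erythrocytes exposed to compound for 72 h before lysis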; details: P. falciparum 3D7 proliferation; at 28.7 µM (top of the series)
# How it was run: as §1
# [17] = qHTS profiling for inhibitors of Plasmodium falciparum (DD2) proliferation (AID 743323; call rule not given here); details: lower = more inhibition; at 28.7 µM (top of the series)
# How it was run: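 Parasite DNA quantified by SYBR Green fluorescence (ex 485, em 535 nm) after saponin/Triton lysis and overnight dark incubation. Cultures: 0.3% parasitemia, 2.5% hematocrit, 72 h, 37 C; data scaled between DMSO and 0.29 uM artemisinin.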
# [18] = qHTS profiling for inhibitors of Plasmodium falciparum (HB3) proliferation (AID 743324); details: Plasmodium falciparum HB3 blood-stage proliferation; at 28.7 µM (top of the series)
# How it was run: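 P. falciparum HB3 grown in erythrocytes (0.3% parasitemia, 2.5% hematocrit final) with compound for 72 h at 37 C, 5% CO2. Parasite DNA detected by SYBR Green after saponin/triton lysis overnight; normalized to 0.29 uM artemisinin and DMSO.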
# [19] = molecular target: Tyrosine-protein kinase Yes (Homo sapiens) (UniProt P07947); assay: qHTS for small molecule inhibitors of Yes1 kinase: Primary Screen (AID 686947); further: nearly all actives have a fitted effect of over 60% in size
# Tyrosine-protein kinase Yes (Homo sapiens), sequence (P07947 whole entry, looked up): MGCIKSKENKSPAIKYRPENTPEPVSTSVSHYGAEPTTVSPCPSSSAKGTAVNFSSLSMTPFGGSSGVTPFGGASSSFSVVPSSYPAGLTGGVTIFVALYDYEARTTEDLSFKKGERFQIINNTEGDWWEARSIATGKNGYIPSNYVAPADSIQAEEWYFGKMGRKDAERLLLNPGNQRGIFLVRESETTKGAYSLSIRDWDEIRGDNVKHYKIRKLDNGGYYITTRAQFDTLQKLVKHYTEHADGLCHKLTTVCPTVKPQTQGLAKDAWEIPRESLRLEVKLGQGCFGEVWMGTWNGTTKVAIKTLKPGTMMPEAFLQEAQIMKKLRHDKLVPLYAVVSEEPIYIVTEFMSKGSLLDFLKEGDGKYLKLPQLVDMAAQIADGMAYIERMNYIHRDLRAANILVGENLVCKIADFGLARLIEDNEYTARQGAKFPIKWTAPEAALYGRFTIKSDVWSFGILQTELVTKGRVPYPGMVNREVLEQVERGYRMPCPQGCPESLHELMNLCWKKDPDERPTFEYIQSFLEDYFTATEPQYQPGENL
# How it was run: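 ADP-Glo luminescence readout; final 4 nM Yes1, 0.1 mM ATP, 0.3 mg/mL poly(E4Y), Tris pH 7.5, MgCl2, DTT, Brij-35. 20 min compound preincubation, 60 min reaction at RT. Normalized to DMSO wells with and without enzyme.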
# [20] = molecular target: Arylsulfatase A (Homo sapiens) (UniProt P15289); assay: qHTS screen for enhancers of Arylsulfatase A (ASA1): LOPAC Validation Assay (AID 720538); details: outcome: dose series up to 57.5 µM
# Arylsulfatase A (Homo sapiens), sequence (P15289 whole entry, looked up): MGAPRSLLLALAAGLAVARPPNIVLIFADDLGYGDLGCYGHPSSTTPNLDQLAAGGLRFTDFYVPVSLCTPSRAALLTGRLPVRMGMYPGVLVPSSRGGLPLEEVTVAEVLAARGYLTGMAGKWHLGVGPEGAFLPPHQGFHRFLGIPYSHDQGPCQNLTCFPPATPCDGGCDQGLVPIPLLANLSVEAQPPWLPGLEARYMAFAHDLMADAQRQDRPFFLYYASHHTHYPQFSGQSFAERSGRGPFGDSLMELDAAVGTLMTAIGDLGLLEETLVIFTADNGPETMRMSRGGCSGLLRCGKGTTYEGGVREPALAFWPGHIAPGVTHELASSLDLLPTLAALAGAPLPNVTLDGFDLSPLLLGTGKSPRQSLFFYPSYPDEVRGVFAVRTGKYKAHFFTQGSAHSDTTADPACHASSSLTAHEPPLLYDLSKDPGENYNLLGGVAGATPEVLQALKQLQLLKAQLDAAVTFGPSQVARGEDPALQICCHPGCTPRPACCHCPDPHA
# How it was run: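 First, ASA-I179S fibroblasts from an MLD patient adhered for 6 hrs. Next, compounds were added for 48h. Then pNCS substrate (0.5mM final) with lysis buffer reacted 14h at room temperature before NaOH stop and fluorescence measurement.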
compound,measurement,setting,value
Cc1cc(NS(=O)(=O)c2ccc(N)cc2)no1,outcome,[1],inactive
same,outcome,[2],inactive
same,outcome,[3],inactive
same,Potency,[4],inactive
same,max response,[5],3.89% (inactive)
same,max response,[6],-4.78% (inactive)
same,max response,[7],-9.46% (inactive)
same,Potency,[8],inactive
O=C(O)C1CCCN(CCC=C(c2ccccc2)c2ccccc2)C1 (stereo not given),outcome,[9],inactive
same,outcome,[10],inactive
same,outcome,[11],inactive
same,outcome,[12],inactive
same,outcome,[13],inactive
same,max response,[6],17.5% (inactive)
same,"parasite growth, % of DMSO control",[14],82.1%
CNC(=O)c1cc(Oc2ccc(NC(=O)Nc3ccc(Cl)c(C(F)(F)F)c3)cc2)ccn1,outcome,[15],inactive
same,max response,[6],-3.89% (inactive) and 12.7% (inactive) and 20% (inactive)
same,remaining parasite growth % (stronger effect = lower value),[16],31.5% and 9.84%
same,"activity, percent of control",[17],29.9% and 20%
same,"remaining proliferation (% of control), lower = more inhibition",[18],3.29% and 1.23%
same,"parasite growth, % of DMSO control",[14],15.4%
CCN(CC)CCn1c(=O)c(Cc2ccc(OC)cc2)nc2ccccc21,outcome,[19],inactive
same,outcome,[15],inactive
same,outcome,[20],inactive
same,outcome,[9],inactive
same,outcome,[10],inactive
same,outcome,[11],inactive
same,outcome,[12],inactive
same,outcome,[13],inactive
same,max response,[6],-7.99% (inactive)
same,remaining parasite growth % (stronger effect = lower value),[16],41.3%
same,"activity, percent of control",[17],89.9%
same,"parasite growth, % of DMSO control",[14],206%
Cc1ccnc2c1NC(=O)c1cccnc1N2C1CC1,outcome,[3],inactive
same,Potency,[4],inactive
same,max response,[5],-0.463% (inactive)
same,max response,[6],21.9% (inactive)
same,max response,[7],-6.97% (inactive)
same,Potency,[8],inactive
N[C@@H](Cc1ccc(O)c(O)c1)C(=O)O,outcome,[20],inactive
same,outcome,[9],inactive
same,outcome,[10],inactive
same,max response,[5],13.2% (inactive)
same,outcome,[11],inactive
same,outcome,[12],inactive
same,outcome,[13],inactive
same,max response,[6],20.2% (inactive)
same,max response,[7],4.23% (inactive)
same,Potency,[8],inactive
same,"parasite growth, % of DMSO control",[14],85.4%
OCc1ccc(-c2nn(Cc3ccccc3)c3ccccc23)o1,outcome,[20],inactive
same,outcome,[9],inactive
same,outcome,[10],inactive
same,outcome,[11],inactive
same,outcome,[12],inactive
same,outcome,[13],inactive
same,max response,[6],-5.09% (inactive)
same,"parasite growth, % of DMSO control",[14],74.2%
COc1cc2nc(N3CCCN(C)CC3)nc(NC3CCN(Cc4ccccc4)CC3)c2cc1OC,outcome,[19],inactive
same,outcome,[15],inactive
same,outcome,[20],inactive
same,outcome,[9],inactive
same,outcome,[10],inactive
same,outcome,[11],inactive
same,outcome,[12],inactive
same,outcome,[13],inactive
same,Potency,[6],1180 nM (active)
same,remaining parasite growth % (stronger effect = lower value),[16],0.848%
same,"activity, percent of control",[17],0.575%
same,"parasite growth, % of DMSO control",[14],4.4%
